According to the supplement of paper PMC7801607:

Columns and labels:
CHO = experiment: % viability of CHO cells (MTT); higher = less toxic; conditions: 48 h
Procedure, shortened: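 After overnight attachment of CHO cells seeded at 10^6 cells/well in 200 µL, the medium was exchanged for fresh medium holding compound at 2 or 20 µM. Exposure lasted 48 h. Survival was read with the colorimetric tetrazolium (MTT) assay and expressed as percent of untreated cells.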

HepG2-A16-CD81 = experiment: % inhibition of HepG2 viability (CellTiter-Glo); higher = more toxic; conditions: 5 µM;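 note: HepG2-A16-CD81 hepatoma cells plated as in the liver-stage assay but without sporozoites, with DMSO wells as negative and 25 µM puromycin as positive control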
[1] = test system: Plasmodium falciparum NF54 stage IV/V gametocytes; experiment: % inhibition of gametocyte viability (PrestoBlue); higher = more inhibition; conditions: 48 h
Procedure, shortened: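 Compound at 1 or 5 µM was incubated with Stage IV/V NF54 gametocytes (2% gametocytaemia, 5% haematocrit) for 48 h at 37 °C, stationary and hypoxic. A 2 h PrestoBlue step followed, with fluorescence read at 612 nm on transferred supernatant. Inhibition of gametocyte viability, in percent, was normalised to vehicle and kill controls from a single run.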

[2] = test system: Plasmodium falciparum NF54 asexual blood stage; experiment: % inhibition of asexual blood stage proliferation (pLDH); higher = more inhibition; conditions: 72 h
Procedure, shortened: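 Compound was tested at 2 or 20 µM against Plasmodium falciparum NF54 ring stages (1% haematocrit, 2% parasitaemia) for 72 h at 37 °C in 4% CO2, 3% O2 and 93% N2. Survival was read at 620 nm with the parasite lactate dehydrogenase assay, and inhibition of asexual proliferation was given as a percentage of controls.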

[3] = test system: Plasmodium falciparum NF54 stage IV/V gametocytes; experiment: % inhibition of gametocyte viability (ATP bioluminescence); higher = more inhibition; conditions: 24 h
Procedure, shortened: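 Compound at 1 or 5 µM was tested on stage IV/V NF54 gametocytes, enriched on density gradients and plated at 30,000 per well in 96-well plates. After 24 h at 37 °C, ATP was quantified by Promega BacTiter Glo bioluminescence. Values are percent inhibition of gametocyte viability from one run, normalised to controls.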

[4] = test system: Plasmodium falciparum NF54 stage IV/V gametocytes; experiment: % inhibition of gametocyte viability (luciferase reporter); higher = more inhibition; conditions: 48 h
Procedure, shortened: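 Luminescence from 30 µL lysate combined with 30 µL Promega luciferin substrate was recorded on a GloMax-Multi+ reader using 10 s integration. The lysate came from stage IV/V NF54-Pfs16-GFP-Luc gametocytes (2% gametocytaemia, 2% haematocrit) held with compound at 1 or 5 µM for 48 h at 37 °C under stationary, hypoxic conditions. Percent inhibition was normalised against controls run once.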

Row | Structure (SMILES) | % viability of CHO cells (CHO; 2 µM) [%] | % viability of CHO cells (CHO; 20 µM) [%] | % inhibition of HepG2 viability (HepG2-A16-CD81) [%] | % inhibition of gametocyte viability ([1]; 1 µM) [%] | % inhibition of gametocyte viability ([1]; 5 µM) [%] | % inhibition of asexual blood stage proliferation ([2]; 2 µM) [%] | % inhibition of asexual blood stage proliferation ([2]; 20 µM) [%] | % inhibition of gametocyte viability ([3]; 1 µM) [%] | % inhibition of gametocyte viability ([3]; 5 µM) [%] | % inhibition of gametocyte viability ([4]; 1 µM) [%] | % inhibition of gametocyte viability ([4]; 5 µM) [%]
1 | O=c1cc(Nc2ccc3ccccc3c2)[nH]c(=O)[nH]1 | 85.2 | 85.2 | 4.08 | < 0 | 4.14 | 1.56 | 3.03 | < 0 | < 0 | < 0 | 1.22
2 | CCOC(=O)/C=C/[C@H](C[C@@H]1CCNC1=O)NC(=O)[C@@H](CC(=O)[C@@H](NC(=O)c1cc(C)on1)C(C)C)Cc1ccc(F)cc1 | 124 | 129 | 2.38 | 27.5 | 17.3 | 16.3 | 53.7 | 4.33 | < 0 | 1.29 | 10.2
3 | O=C(O)CCNC(=O)c1ccccc1 | 112 | 60.6 | -2.32 | < 0 | -0.209 | 25.9 | 15.9 | < 0 | < 0 | < 0 | 6.13
4 | Oc1ccc(NCc2ccccc2OCc2ccccc2)cc1 | 97.9 | 103 | -1.04 | < 0 | < 0 | 18.6 | 95 | < 0 | < 0 | < 0 | < 0
